Shown is part of a subset that was picked to be rich in hits.
Anaer choline gr = blocks anaerobic gram-negative growth on choline; Gram-negative bacterium anaerobic choline minimal medium, absorbance growth; hits give low values; calls only; actives 0.2% (n = 55,000); AID 1963822; call rule not given here
Starred values were filed as active, the others as inactive; i = inactive; + = active, no number; ! = a repeat was not active.

SMILES	Anaer choline gr
O=C(Nc1ccc2c(c1)OCO2)Nc1cc(NC(=O)c2ccccc2)ccc1N1CCCC1	i
COc1ccc(C(=O)N2CCc3c(c(C(=O)N4CCCC(C(=O)NC5CC5)C4)nn3C)C2)c(OC)c1 (configuration not stated)	i
COc1cccc(C2Nc3ccccc3-n3c(-c4ccccc4)c4c(=O)n(C)c(=O)n(C)c4c32)c1O (configuration not stated)	i
Cc1cc(C)cc(NC(=O)CC2(CC3=NS(=O)(=O)c4ccccc4N3)CCCC2)c1	i
Cc1cc(C)cc(Nc2c(C(=O)N3CCCCC3)cnc3ccc(F)cc23)c1	i
Cc1noc(C(=O)N2CCCCC2C)c1Cl (configuration not stated)	i
CCOc1ccc(OCC)c(NS(=O)(=O)c2cc(-c3cc(CC)no3)cs2)c1	i
c1nc2c(c(N3CCC(N4CCCCC4)CC3)n1)CCC2	+
CCCSc1nc2c(c(=O)[nH]1)C(c1ccc(C(=O)OC)cc1)C(C(=O)OC)=C(C)N2 (configuration not stated)	i
CCOCCCN(C(=O)c1cc(=O)n(C)c2c1c(=O)n(C)c(=O)n2C)C1CCN(C)CC1	i
Brc1ccc(CSc2nnc(C3CCNCC3)o2)cc1	i
COc1ccc(C2CC(=O)C3=C(C2)Nc2onc(C)c2C3CC(C)C)cc1 (configuration not stated)	i
O=S(=O)(c1cc(-c2nnc(C3CCC3)o2)co1)N1CCN(c2ccc(Cl)cc2)CC1	i
Oc1ccc(C2NCCc3c2[nH]c2ccc(Cl)cc32)cc1O (configuration not stated)	i
Cc1ccc(Cc2nc(CCNC(=O)NCC(C)C)n[nH]2)cc1	i
Oc1ccc(C2NCCc3c2[nH]c2ccc(Cl)cc32)cc1 (configuration not stated)	+
CC/C=C\C/C=C\C/C=C\CCCCCCCCCC(=O)O	+
CN(C)C(CNC(=O)c1cc(-c2ccccc2)on1)c1ccccc1 (configuration not stated)	i
CC(C)(O/N=C(\C(=O)N[C@@H]1C(=O)N2C(C(=O)[O-])=C(C[n+]3ccccc3)CS[C@H]12)c1csc(N)n1)C(=O)O	i
CN(C)S(=O)(=O)c1ccc(-c2nc(C#N)c(NC3CC3)o2)cc1	i
Cc1ccc(C2Nc3ccccc3-n3cc4c(=O)n(C)c(=O)n(C)c4c32)c(O)c1 (configuration not stated)	+
COC(=O)c1sccc1NC(=O)CN1C(=O)C(C)=C(c2ccc(OC)cc2)S1(=O)=O	i
Cc1noc(C)c1CNC(=O)c1ccc(CN2C(=O)C3CCCN3C(=O)c3ccccc32)cc1 (configuration not stated)	i
CCC(=O)N1CCCN(S(=O)(=O)CC)CC1	i
Cc1noc2ncnc(NC3CC3)c12	i
SMILES	Anaer choline gr
Cc1ccc(CSc2nc3c(c(=O)[nH]2)CN(Cc2ccc(F)cc2)CC3)cc1	i
CO/N=C(\C(=O)N[C@@H]1C(=O)N2C(C(=O)[O-])=C(C[N+]3(C)CCCC3)CS[C@H]12)c1csc(N)n1	+
Cc1cccc(NC(=O)N2CCN(c3cc(N(C)C)nc(C)n3)CC2)c1	i
CCCCC/C=C\C/C=C\CC1OC1C/C=C\CCCC(=O)O (configuration not stated)	i
COc1cccc(CCNC(=O)c2ccc3c(c2)nc(C)c(=O)n3Cc2ccccc2)c1	i
O=C(NCC1CCCO1)c1cc2occc2c(Nc2ccc(F)cc2)n1 (configuration not stated)	i
Cc1cccc(NC(=O)CCc2nc(-c3cc4ccccc4[nH]c3=O)no2)n1	i
CCCCCCC/C=C\CCCCCCCCC(=O)O	i
CCCCN(C)c1ccc(NC(=O)C2CC2)c(C(=O)O)c1	i
CCn1c(CN(c2ccc(F)cc2)S(C)(=O)=O)nnc1SCC(=O)Nc1ccc(F)cc1F	+
c1ccc(N2CCN(c3ncnc4c3CCC4)CC2)nc1	i
CC[N+](CC)(CC)CCOc1cccc(OCC[N+](CC)(CC)CC)c1OCC[N+](CC)(CC)CC	i
Cc1[nH]c(C)c(S(=O)(=O)N2CCC(C(=O)Nc3ccc(F)c(Cl)c3)CC2)c1C(=O)N1CCCC1	i
Cn1c(=O)n(CCC(=O)N2CCCC2)c(=O)c2cc(S(=O)(=O)NCc3ccccn3)ccc21	i
Cc1ccc(S(=O)(=O)N(C)CCc2noc(C3CCCCC3)n2)c2nsnc12	i
Cc1cc2nc3sc(C(=O)NCCCN4CCN(c5ccccc5)CC4)cc(=O)n3c2cc1C	i
CS(=O)(=O)Nc1cnc(N2CCC(CCN3CCOCC3)CC2)c(C(=O)O)c1	i
CCn1c(CN(c2ccc(F)cc2)S(C)(=O)=O)nnc1SCC(=O)c1ccc(Cl)cc1	i
COC1C=CO[C@@]2(C)Oc3c(C)c(O)c4c(O)c(c5c(c4c3C2=O)NC2(CCN(CC(C)C)CC2)N=5)=NC(=O)C(C)=CC=CC(C)C(O)C(C)C(O)C(C)C(OC(C)=O)C1C (some centres not stated)	i
Cc1nc(CN2C(=O)COc3ccc(S(=O)(=O)N4CCCCC4)cc32)no1	i
Nc1nc(Cl)nc2c1ncn2[C@@H]1O[C@H](CO)[C@@H](O)[C@@H]1F	+!
CCN(CC)CCCCN1c2ccccc2Oc2ccc(Cl)cc21	+
CSc1ccc2c(c1)N(CCC1CCCCN1C)c1ccccc1S2 (configuration not stated)	i
Cn1c(=O)c(=O)n(C)c2cc(N3CCCCC3)c(NC(=O)C(C)(C)C)cc21	i
Cc1nc2scc(C)n2c(=O)c1NC(=O)C(C)C	i
SMILES	Anaer choline gr
CCn1c(CN(c2ccc(F)cc2)S(C)(=O)=O)nnc1SCC(=O)c1ccccc1	i
CC1CCCN(c2ccc(NC(=O)c3ccccc3Cl)c(C(=O)O)c2)C1 (configuration not stated)	+
OCC1O[C@H](O)C(Cl)C(O)C1O (some centres not stated)	i
CCN1CCN(CCNc2nc(C3CC3)nc3c2CCC3)CC1	+
CCOCCCN1C(=O)Cn2cccc2C1C(=O)NC1CCCCC1 (configuration not stated)	i
CCN1CCc2nc(NC(=O)c3ccc(S(=O)(=O)N4CCc5ccccc5C4)cc3)sc2C1	+
COc1cccc(C2Nc3ccccc3-n3cc4c(=O)n(C)c(=O)n(C)c4c32)c1OC (configuration not stated)	i
CC1CCCN(c2ccc(NC(=O)C3CCC3)c(C(=O)O)c2)C1 (configuration not stated)	i
CC(Sc1nnc(-c2ccncc2)o1)C(=O)Nc1ccc2c(c1)OCCO2 (configuration not stated)	i
CCc1ccc(NC(=O)CSc2nc(-c3ccc(C(C)C)cc3)no2)cc1	i
Cc1noc2nc[nH]c(=O)c12	+
CCOc1ccccc1NC(=O)N1CCN(S(=O)(=O)c2ccc3c(c2)NC(=O)C(C)O3)CC1 (configuration not stated)	i
O=S1(=O)N=CN(c2cccc(F)c2)c2ncccc21	i
COc1ccc(S(=O)(=O)c2c(C)cc(C)n(CC(=O)Nc3ccc(OC)c(OC)c3)c2=O)cc1	i
CC(C)OC(=O)CCC/C=C\C[C@@H]1[C@@H](/C=C/[C@H](O)CCc2ccccc2)[C@H](O)C[C@@H]1O	+
COc1ccccc1NC(=O)Nc1ccc(Nc2cc(N3CCCC3)nc(C)n2)cc1	i
